From PubChem BioAssay (NCATS)
Several values for one entry are separate records, joined by “and”; a condition that tells them apart may be missing. Equal entries are not always repeated. Results filed as inconclusive are left out. Activity calls are given as the source filed them. Unless noted, calls follow the shape of the dose curve; as a rule, active = well fitted cell-killing curve with a large enough effect; inconclusive = small, poorly fitted or top-dose-only effect; inactive = flat fitted curve, though single readings scatter.

Columns and labels:
[1] = Cell Viability - LYMP2-023 (AID 975); conditions: LYMP2-023 lymphoblastoid cell viability; series mostly up to 92.2 µM;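 also: cellular ATP measured by luciferase luminescence as viability proxy; plate controls were DMSO only for no effect and 92 µM tetraoctylammonium bromide control for full effect; nearly all actives have a fitted effect of over 55% in size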
Method in brief: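 2500 cells/well, 5 hr 37 C; cpd 24 hr 37 C; CellTiter-Glo, 30 min RT; luminescence. qHTS conc-response, Hill fit -> AC50. Pos ctrl tetraoctylammonium bromide.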

[2] = Cell Viability - LYMP2-025 (AID 976); conditions: LYMP2-025 lymphoblastoid cell viability; series mostly up to 92.2 µM;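 also: plate controls were DMSO only for no effect and tetraoctylammonium bromide control for full effect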
Method in brief: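 Seed 2500 LYMP2-025 cells/well; 5 hr at 37 C; add compound; 24 hr at 37 C; add CellTiter-Glo; 30 min RT; read luminescence. AC50 from Hill-modelled concentration-response.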

[3] = Cell Viability - LYMP2-002 (AID 977); conditions: LYMP2-002 lymphoblastoid cell viability, qHTS; series mostly up to 92.2 µM;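 also: compound exposure lasted 24 h at 37 °C; plate controls were DMSO only for no effect and 92 µM tetraoctylammonium bromide for full effect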
Method in brief: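 Human lymphoblastoid LYMP2-002 cells, 2500 per well, exposed to compounds for 24 h at 37 C in complete medium; viability read as intracellular ATP by CellTiter-Glo luminescence, AC50 from Hill fits.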

[4] = Cell Viability - LYMP2-006 (AID 978); conditions: LYMP2-006 lymphoblastoid cell viability, qHTS; series mostly up to 92.2 µM; also: % is scaled to controls: 0 for no effect and ±100 for the full control effect; nearly all actives have a fitted effect of over 60% in size
Method in brief: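 qHTS, 1536-well; 2500 cells/well, 5 hr 37 C; cpd 24 hr 37 C; CellTiter-Glo 30 min RT; luminescence. Tetraoctylammonium bromide pos. ctrl. AC50 via Hill eqn.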

[5] = Cell Viability - LYMP2-007 (AID 979); conditions: LYMP2-007 lymphoblastoid cell viability; series mostly up to 92.2 µM;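 also: cells exposed to compound for 24 h before reading; 0% = DMSO only and the negative end = 92 µM tetraoctylammonium bromide; nearly all actives have a fitted effect of over 60% in size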
Method in brief: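 Luminescent ATP signal (CellTiter-Glo) serves as the viability read-out after 24 hr compound treatment of lymphoblastoid cells in complete medium at 37 C. Concentration-response data were fitted to the Hill equation to give AC50 values.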

[6] = Cell Viability - LYMP2-008 (AID 980); conditions: LYMP2-008 lymphoblastoid cell viability, qHTS; series mostly up to 92.2 µM; also: % is scaled to controls: 0 for no effect and ±100 for the full control effect; nearly all actives have a fitted effect of over 60% in size
Method in brief: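 qHTS, human lymphoblastoid line, 2500 cells/well; 5 hr preincubation, 24 hr compound, 37 C. CellTiter-Glo ATP luminescence. AC50 via Hill equation. Tetraoctylammonium bromide positive control.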

[7] = Cell Viability - LYMP2-010 (AID 981); conditions: LYMP2-010 lymphoblastoid cell viability, qHTS; series mostly up to 92.2 µM; also: % is scaled to controls: 0 for no effect and ±100 for the full control effect; nearly all actives have a fitted effect of over 55% in size
Method in brief: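 Luminescent ATP signal (CellTiter-Glo) served as the viability read-out. Cells of the human lymphoblastoid line were treated with compound over a concentration range for 24 hours at 37 C, and AC50 values came from Hill-equation modeling.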

[8] = Cell Viability - LYMP2-012 (AID 982); conditions: LYMP2-012 lymphoblastoid cell viability qHTS; series mostly up to 92.2 µM;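 also: cellular ATP by luciferase luminescence where a drop means cytotoxicity; cells exposed to compound for one day before reading; 0% = DMSO only and full loss = 92 µM tetraoctylammonium bromide; nearly all actives have a fitted effect of over 55% in size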
[9] = Cell Viability - LYMP2-014 (AID 983); conditions: LYMP2-014 lymphoblastoid cells, viability qHTS; series mostly up to 92.2 µM;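 also: plate controls were DMSO only for no effect and 92 µM tetraoctylammonium bromide for full effect; nearly all actives have a fitted effect of over 50% in size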
Method in brief: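 Luminescent ATP signal (CellTiter-Glo, 30 min at room temperature) serves as the viability read-out after 24 hr compound exposure at 37 C. Cells were seeded at 2500 per well and settled 5 hr beforehand.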

[10] = Cell Viability - LYMP2-018 (AID 985); conditions: LYMP2-018 lymphoblastoid cells, viability (qHTS); series mostly up to 92.2 µM;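 also: plate controls were DMSO only for no effect and tetraoctylammonium bromide at 92 µM for full effect; nearly all actives have a fitted effect of over 50% in size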
Method in brief: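 Luminescent ATP signal (CellTiter-Glo, read after 30 min at room temperature) reports viable cells after 24 hr compound treatment at 37 C. Concentration-response data were fitted to the standard Hill equation for AC50.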

[11] = Cell Viability - LYMP2-020 (AID 986); conditions: series mostly up to 92.2 µM;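 also: plate controls were DMSO only for no effect and tetraoctylammonium bromide at 92 µM for full effect; nearly all actives have a fitted effect of over 55% in size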
Method in brief: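 Luminescent ATP signal (CellTiter-Glo, 30 min at room temperature) is the read-out after 24 h compound treatment of lymphoblastoid cells at 37 C. AC50 values come from Hill-equation fits across concentrations.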

[12] = Cell Viability - LYMP2-022 (AID 987); conditions: LYMP2-022 lymphoblastoid cell viability; series mostly up to 92.2 µM
Method in brief: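 qHTS: human lymphoblastoid cells 2500/well; 5 hr 37 C; cpd added; 24 hr 37 C; CellTiter-Glo, 30 min RT; luminescence. AC50 via Hill fit; tetraoctylammonium bromide positive ctrl.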

[13] = Cell Viability - LYMP2-024 (AID 988); conditions: LYMP2-024 lymphoblastoid cell viability; series mostly up to 92.2 µM;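 also: plate controls were DMSO only for no effect and 92 µM tetraoctylammonium bromide for full effect; nearly all actives have a fitted effect of over 60% in size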
Method in brief: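 Steps: seed 2500 cells/well, 5 hr 37 C; add compound, 24 hr 37 C; add CellTiter-Glo, 30 min room temperature; read luminescence. AC50 derived by Hill modelling of concentration-dependent ATP loss.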

[14] = Cell Viability - LYMP2-026 (AID 989); conditions: LYMP2-026 lymphoblastoid cell viability, qHTS; series mostly up to 92.2 µM; also: % is scaled to controls: 0 for no effect and ±100 for the full control effect; nearly all actives have a fitted effect of over 50% in size
Method in brief: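 Luminescent ATP signal (CellTiter-Glo, 30 min room temperature) measures viable lymphoblastoid cells after 24 hr compound treatment at 37 C. Decreased ATP reflects acute toxicity; AC50 values come from Hill-equation modeling.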

[15] = Cell Viability - LYMP1-002 - Assay at 24 hr (AID 993); conditions: LYMP1-002 lymphoblastoid cells viability; series mostly up to 92.2 µM; also: % is scaled to controls: 0 for no effect and ±100 for the full control effect
Method in brief: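 Cells plated 2500/well, 5 hr 37 C; compounds added, 24 hr 37 C; CellTiter-Glo added, 30 min RT; luminescence read. Tetraoctylammonium bromide positive control. Hill-equation AC50.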

[16] = Cell Viability - LYMP1-002 - Assay at 40 hr (AID 994); conditions: LYMP1-002 lymphoblastoid cell viability; series mostly up to 92.2 µM
Method in brief: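 Luminescent ATP signal served as the viability readout, with decreases taken as toxicity. Cells were treated with compounds across a concentration range for 40 hours at 37 C, and AC50 values came from standard Hill modeling.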

[17] = qHTS Assay for Identification of Small Molecule Inducers of Hypoxia Response (AID 2120; active = well fitted curve in the direction sought with a large enough effect in the signal ratio, with a control signal flat, not every such curve was filed as active; the % refers to the signal ratio; also: 0% is about no effect); conditions: hypoxia response reporter cells, beta-lactamase ratio readout; series mostly up to 104 µM
Method in brief: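 ME-180 HRE-bla cells plated in Opti-MEM/0.5% dialyzed FBS, rested 4-5 h, then dosed with compound titrations by pin tool. After 17 h at 37 degrees C, CCF4 dye loaded 2.5 h at RT; 460/530 nm ratio gave %Activity and AC50.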

[18] = molecular target: Estrogen receptor (Homo sapiens) (UniProt P03372); experiment: qHTS assay for small molecule antagonists of estrogen receptor alpha signaling (AID 588513; active = well fitted curve in the direction sought with a large enough effect in the signal ratio, with a control signal flat, not every such curve was filed as active; the % refers to the signal ratio; also: % is scaled to controls: 0 for no effect and ±100 for the full control effect); conditions: ER-alpha-UAS-bla HEK293, beta-lactamase ratio, antagonist mode; series mostly up to 76.9 µM
Sequence of Estrogen receptor (Homo sapiens) (P03372 whole entry, looked up): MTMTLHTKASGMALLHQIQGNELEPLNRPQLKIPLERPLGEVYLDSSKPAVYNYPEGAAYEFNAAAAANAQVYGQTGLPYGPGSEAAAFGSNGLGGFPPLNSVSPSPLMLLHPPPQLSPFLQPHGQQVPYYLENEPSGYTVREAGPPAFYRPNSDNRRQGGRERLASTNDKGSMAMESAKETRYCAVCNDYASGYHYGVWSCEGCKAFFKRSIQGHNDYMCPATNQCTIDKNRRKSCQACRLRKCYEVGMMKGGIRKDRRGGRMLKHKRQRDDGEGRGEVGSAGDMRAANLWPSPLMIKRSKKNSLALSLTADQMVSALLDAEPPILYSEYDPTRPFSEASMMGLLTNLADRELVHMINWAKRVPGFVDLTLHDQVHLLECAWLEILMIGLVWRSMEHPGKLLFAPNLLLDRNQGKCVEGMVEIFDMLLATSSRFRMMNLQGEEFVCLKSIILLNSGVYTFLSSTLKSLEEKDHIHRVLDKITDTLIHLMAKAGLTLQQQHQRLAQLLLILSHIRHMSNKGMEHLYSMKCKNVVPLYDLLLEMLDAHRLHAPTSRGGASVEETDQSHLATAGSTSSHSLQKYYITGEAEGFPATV
Method in brief: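 Beta-lactamase reporter, antagonist mode, HEK 293 GripTite cells; 0.5nM E2 stimulus, 18 h, 37 C; CCF4 dye 2 h RT; fluorescence. IC50 and efficacy from Hill fits, normalized to E2 and DMSO.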

[19] = molecular target: Estrogen receptor (Homo sapiens) (UniProt P03372); experiment: qHTS assay for small molecule agonists of estrogen receptor alpha signaling (AID 588514; calls by dose curve;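 also: 0% = vehicle only and 100% = reference agonist; nearly all actives have a fitted effect of over 70% in size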); conditions: ER-alpha-UAS-bla HEK293, beta-lactamase ratio, 18 h; series mostly up to 76.8 µM
Method in brief: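 Cells were plated at 5000/well, incubated 4 hrs at 37 C, dosed with compound titration series, incubated 18 hrs at 37 C, loaded with CCF4 dye for 2 hrs at RT, then fluorescence was read.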

[20] = molecular target: Androgen receptor (Homo sapiens) (UniProt P10275); experiment: qHTS assay for small molecule antagonists of androgen receptor signaling (AID 588516; active = well fitted curve in the direction sought with a large enough effect in the signal ratio, with a control signal flat, not every such curve was filed as active; the % refers to the signal ratio; also: % is scaled to controls: 0 for no effect and ±100 for the full control effect); conditions: AR-UAS-bla HEK293, beta-lactamase ratio, antagonist mode, 16 h; series mostly up to 76.8 µM
Sequence of Androgen receptor (Homo sapiens) (P10275 whole entry, looked up): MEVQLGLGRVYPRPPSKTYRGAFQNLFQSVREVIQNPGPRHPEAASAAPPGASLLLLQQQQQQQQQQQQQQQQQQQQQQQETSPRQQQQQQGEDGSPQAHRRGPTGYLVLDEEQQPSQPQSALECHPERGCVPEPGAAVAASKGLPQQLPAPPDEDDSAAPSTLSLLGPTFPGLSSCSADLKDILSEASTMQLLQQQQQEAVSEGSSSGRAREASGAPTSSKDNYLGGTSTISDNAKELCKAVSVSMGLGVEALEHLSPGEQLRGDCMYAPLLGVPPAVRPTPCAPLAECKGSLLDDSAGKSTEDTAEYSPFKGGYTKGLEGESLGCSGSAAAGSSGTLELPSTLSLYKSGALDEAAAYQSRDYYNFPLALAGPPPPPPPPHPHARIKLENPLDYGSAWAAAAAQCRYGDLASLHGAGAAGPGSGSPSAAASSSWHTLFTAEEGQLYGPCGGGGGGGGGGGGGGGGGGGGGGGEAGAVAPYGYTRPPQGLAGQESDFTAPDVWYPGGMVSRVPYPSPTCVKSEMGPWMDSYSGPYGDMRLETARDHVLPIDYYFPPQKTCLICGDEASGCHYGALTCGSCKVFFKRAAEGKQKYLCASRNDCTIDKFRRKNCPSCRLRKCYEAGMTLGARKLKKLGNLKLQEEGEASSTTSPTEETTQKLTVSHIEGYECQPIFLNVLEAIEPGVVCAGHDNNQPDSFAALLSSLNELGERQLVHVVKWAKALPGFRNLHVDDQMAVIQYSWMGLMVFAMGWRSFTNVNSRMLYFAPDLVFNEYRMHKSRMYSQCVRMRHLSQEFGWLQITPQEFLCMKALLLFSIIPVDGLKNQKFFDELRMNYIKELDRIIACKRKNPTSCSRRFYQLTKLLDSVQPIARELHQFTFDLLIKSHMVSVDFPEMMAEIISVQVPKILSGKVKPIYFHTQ
Method in brief: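 HEK293 AR-UAS-bla cells, 10% dialyzed FBS medium; cpd titration + R1881 10 nM final, 16 h 37 C; CCF4 2 h RT; FRET ratio; IC50/efficacy via Hill fit.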

[21] = molecular target: Glucocorticoid receptor (Homo sapiens) (UniProt P04150); experiment: qHTS assay for small molecule agonists of glucocorticoid receptor signaling (AID 588532; active = well fitted curve in the direction sought with a large enough effect in the signal ratio, with a control signal flat; the % refers to the signal ratio;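 also: 100% = dexamethasone at 0.1 µM and 0% = DMSO only wells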); conditions: HeLa MMTV-bla, beta-lactamase ratio, agonist, 18 h; stronger effect = higher value; percent of dexamethasone control, DMSO zero
Sequence of Glucocorticoid receptor (Homo sapiens) (P04150 whole entry, looked up): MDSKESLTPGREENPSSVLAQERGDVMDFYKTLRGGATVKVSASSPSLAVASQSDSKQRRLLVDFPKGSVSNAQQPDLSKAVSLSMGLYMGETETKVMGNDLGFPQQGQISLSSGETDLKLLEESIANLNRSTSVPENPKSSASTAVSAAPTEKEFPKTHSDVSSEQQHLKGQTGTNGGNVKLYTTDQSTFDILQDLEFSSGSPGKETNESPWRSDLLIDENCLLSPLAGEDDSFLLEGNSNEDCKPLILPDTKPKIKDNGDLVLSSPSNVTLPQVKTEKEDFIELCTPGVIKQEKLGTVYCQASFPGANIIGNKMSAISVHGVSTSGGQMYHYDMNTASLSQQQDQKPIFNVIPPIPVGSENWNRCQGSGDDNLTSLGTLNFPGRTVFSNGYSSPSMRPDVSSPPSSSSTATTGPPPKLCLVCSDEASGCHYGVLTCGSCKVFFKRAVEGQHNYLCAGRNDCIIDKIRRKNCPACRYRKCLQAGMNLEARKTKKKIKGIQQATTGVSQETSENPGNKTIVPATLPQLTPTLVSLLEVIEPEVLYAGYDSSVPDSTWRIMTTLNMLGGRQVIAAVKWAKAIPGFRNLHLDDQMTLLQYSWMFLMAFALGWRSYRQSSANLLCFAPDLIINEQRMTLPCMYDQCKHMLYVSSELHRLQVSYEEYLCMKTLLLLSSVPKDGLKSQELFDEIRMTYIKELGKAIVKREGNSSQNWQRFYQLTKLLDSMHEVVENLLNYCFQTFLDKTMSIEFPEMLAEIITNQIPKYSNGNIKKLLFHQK
Method in brief: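 HeLa GRE-bla reporter cells; 18 h compound exposure at 37 C; 2 h CCF4 loading at room temperature; fluorescence at 460 and 530 nm; EC50 by Hill equation.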

[22] = molecular target: Glucocorticoid receptor (Homo sapiens) (UniProt P04150); experiment: qHTS assay for small molecule antagonists of glucocorticoid receptor signaling (AID 588533; active = well fitted inhibition curve with a large enough effect in the signal ratio, with a control signal flat, not every such curve was filed as active; the % refers to the signal ratio;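 also: cells stimulated with 2 nM dexamethasone as agonist; % is scaled to controls: 0 for no effect and ±100 for the full control effect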); conditions: HeLa MMTV-bla, GRE beta-lactamase ratio, antagonist mode, 18 h; series mostly up to 76.8 µM
Method in brief: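 Antagonist-mode qHTS: compound titrations added to GRE-bla HeLa cells, then dexamethasone 2 nM final; 18 h, 37 C. CCF4 FRET fluorescence normalized to dexamethasone and DMSO; IC50 from Hill fit.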

c1ccc2c(c1)[nH]c1ccccc12
inactive: Potency [1] | Potency [2] | Potency [3] | Potency [4] | Potency [5] | Potency [6] | Potency [7] | Potency [8] | Potency [9] | Potency [10] | Potency [11] | Potency [12] | Potency [13] | Potency [14] | Potency [15] | Potency [16] | outcome [17] | Potency [18] | Potency [19] | outcome [20] | activation [21] -0.462% and 14.4% | Potency [22]
